Reference: PubChem BioAssay (Tox21)
Results filed as inconclusive are left out. The source made the active and inactive calls. Calls come from the whole dose curve; as a rule, active = well fitted curve in the direction sought with a large enough effect in the repeat runs; inconclusive = weak or mixed curves; inactive = no such curve, though single readings can be large; an effect the other way counts as inactive or inconclusive.

Key:
[1] = qHTS RealTime-Glo MT Cell Viability Assay in HEK293 cells - 16 hour (AID 1224872); note: top concentration of the series differs between compounds; nearly all actives have a fitted effect of over 50% in size
In short: (§1)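 Assay medium contained NanoLuc luciferase plus cell-permeant prosubstrate, added with HEK293 cells at 600 cells/well. After 5 h at 37 C/5% CO2 compounds were added; plates stayed at 37 C for 40 h with serial luminescence reads.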

[2] = qHTS RealTime-Glo MT Cell Viability Assay in HepG2 cells - 8 hour (AID 1224873); note: nearly all actives have a fitted effect of over 55% in size
In short: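 Real-time viability: cells seeded at 600 per well together with NanoLuc and cell-permeant prosubstrate, compounds added after 5 h incubation. Luminescence tracked at 0, 8, 16, 24, 32 and 40 h of exposure.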

[3] = A CellTox Green Cytotoxicity Assay to monitor cytotoxicity in HEK293 cells - 24 hour (AID 1224875); note: series mostly up to about 77 µM; nearly all actives have a fitted effect of over 45% in size
In short: (§2)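 Seeding of HEK293 cells together with cytotoxicity dye preceded a 5 h incubation at 37 C/5% CO2. Test compounds in DMSO were then added and fluorescence monitored across 40 h.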

[4] = qHTS RealTime-Glo MT Cell Viability Assay in HepG2 cells - 32 hour (AID 1224877); note: nearly all actives have a fitted effect of over 55% in size
In short: (§3)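 qHTS, HepG2, 600 cells/well, RealTime-Glo (NanoLuc + prosubstrate) added with cells; 5 h preincubation; DMSO compound addition; 37 C; luminescence at 0/8/16/24/32/40 h.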

[5] = A CellTox Green Cytotoxicity Assay to monitor cytotoxicity in HepG2 cells - 24 hour (AID 1224878); note: nearly all actives have a fitted effect of over 45% in size
In short: (§4)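 Nonlytic assay: viable cells exclude the dye, so fluorescence scales with cell death. HepG2 at 600 cells/well, compounds added after 5 h, signal read across 40 h.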

[6] = A CellTox Green Cytotoxicity Assay to monitor cytotoxicity in HepG2 cells - 40 hour (AID 1224879); note: nearly all actives have a fitted effect of over 40% in size
In short: as §4

[7] = qHTS RealTime-Glo MT Cell Viability Assay in HEK293 cells - 0 hour (AID 1224880); note: top concentration of the series differs between compounds; nearly all actives have a fitted effect of over 45% in size
In short: (§5)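 Tox21 screen in HEK293 using RealTime-Glo MT chemistry, with cells and reagent co-dispensed. Luminescence proportional to viable cell number was captured at intervals during 40 h compound exposure at 37 C.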

[8] = A CellTox Green Cytotoxicity Assay to monitor cytotoxicity in HEK293 cells - 32 hour (AID 1224881); note: nearly all actives have a fitted effect of over 40% in size
In short: as §2

[9] = A CellTox Green Cytotoxicity Assay to monitor cytotoxicity in HepG2 cells - 32 hour (AID 1224883); note: nearly all actives have a fitted effect of over 50% in size
In short: as §4

[10] = A CellTox Green Cytotoxicity Assay to monitor cytotoxicity in HEK293 cells - 8 hour (AID 1224884); note: nearly all actives have a fitted effect of over 35% in size
In short: as §2

[11] = qHTS RealTime-Glo MT Cell Viability Assay in HepG2 cells - 16 hour (AID 1224885); note: nearly all actives have a fitted effect of over 50% in size
In short: as §3

[12] = qHTS RealTime-Glo MT Cell Viability Assay in HEK293 cells - 24 hour (AID 1224886); note: top concentration of the series differs between compounds; nearly all actives have a fitted effect of over 50% in size
In short: as §1

[13] = qHTS RealTime-Glo MT Cell Viability Assay in HEK293 cells - 8 hour (AID 1224887)
In short: as §5

[14] = A CellTox Green Cytotoxicity Assay to monitor cytotoxicity in HEK293 cells - 16 hour (AID 1224888); note: nearly all actives have a fitted effect of over 35% in size
In short: as §2

[15] = qHTS RealTime-Glo MT Cell Viability Assay in HepG2 cells - 0 hour (AID 1224889); note: nearly all actives have a fitted effect of over 50% in size
In short: as §3

[16] = A CellTox Green Cytotoxicity Assay to monitor cytotoxicity in HepG2 cells - 8 hour (AID 1224890); note: nearly all actives have a fitted effect of over 45% in size
In short: as §4

[17] = qHTS assay to identify small molecule antagonists of the estrogen receptor alpha (ER-alpha) signaling pathway using the BG1 cell line in the presence of 0.1 nM 17-beta-estradiol - cell viability counter screen (AID 1259241); note: nearly all actives have a fitted effect of over 40% in size
In short: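 The cell line endogenously expresses full-length ER-alpha and carries four EREs driving luciferase. Cells are cultured 5 days hormone-free, treated 22 hr with compounds and 0.1 nM estradiol, then viability is read by fluorescence.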

[18] = qHTS RealTime-Glo MT Cell Viability Assay in HEK293 cells - 40 hour (AID 1224874); details: RealTime-Glo luminescence; max response: hits give low values; note: nearly all actives have a fitted effect of over 50% in size
In short: as §5

[19] = A CellTox Green Cytotoxicity Assay to monitor cytotoxicity in HepG2 cells - 16 hour (AID 1224876); note: nearly all actives have a fitted effect of over 45% in size
In short: as §4

[20] = A CellTox Green Cytotoxicity Assay to monitor cytotoxicity in HepG2 cells - 0 hour (AID 1224882); note: nearly all actives have a fitted effect of over 35% in size
In short: as §4
% is set by controls: 0 for no effect and ±100 for the full control effect.

CC(=O)NCCCCCC(=O)O
inactive: Potency [1] | outcome [2] | outcome [3] | outcome [4] | outcome [5] | Potency [6] | Potency [7] | Potency [8] | Potency [9] | Potency [10] | outcome [11] | Potency [12] | Potency [13] | outcome [14] | Potency [15] | outcome [16] | Potency [17]

CCOc1cc(NC(C)=O)ccc1C(=O)OC
inactive: outcome [2] | max response [18] -4.96% | outcome [3] | outcome [19] | outcome [4] | outcome [5] | Potency [6] | Potency [7] | Potency [8] | Potency [9] | Potency [10] | Potency [12] | Potency [13] | outcome [14] | Potency [15] | Potency [17]

O=C(/N=N/C(=O)OCc1ccccc1)OCc1ccccc1
inactive: Potency [1] | max response [18] -13.7% | outcome [3] | outcome [4] | outcome [5] | Potency [6] | Potency [8] | outcome [20] | Potency [9] | Potency [10] | outcome [11] | Potency [12] | Potency [13] | outcome [14] | Potency [15] | outcome [16] | Potency [17]

CCCCOCCOC(=O)COc1nc(Cl)c(Cl)cc1Cl
inactive: Potency [1] | max response [18] 7.86% | outcome [19] | outcome [4] | outcome [5] | Potency [6] | Potency [7] | Potency [8] | outcome [20] | Potency [9] | outcome [11] | Potency [12] | Potency [13] | outcome [14] | outcome [16] | Potency [17]

NNc1nnc(NN)c2ccccc12
inactive: Potency [1] | outcome [2] | outcome [3] | outcome [19] | outcome [4] | Potency [6] | Potency [7] | Potency [8] | outcome [20] | Potency [9] | Potency [10] | outcome [11] | Potency [12] | Potency [13] | outcome [14] | outcome [16] | Potency [17]

COC(=O)CCCCCCCC(=O)OC
inactive: outcome [2] | max response [18] 11.9% | outcome [3] | outcome [19] | outcome [4] | outcome [5] | Potency [6] | Potency [7] | Potency [8] | outcome [20] | Potency [9] | Potency [10] | outcome [11] | Potency [12] | Potency [13] | outcome [14] | Potency [15] | outcome [16] | Potency [17]

Cc1cc(Cl)c(C)cc1Cl
inactive: Potency [1] | outcome [2] | outcome [3] | outcome [4] | outcome [5] | Potency [6] | Potency [8] | outcome [20] | Potency [9] | Potency [10] | outcome [11] | Potency [12] | Potency [13] | outcome [14] | Potency [15] | outcome [16]

Cc1ccsc1/C=C/C1=NCCCN1C
inactive: outcome [2] | max response [18] 2.37% | outcome [3] | outcome [19] | outcome [4] | outcome [5] | Potency [6] | Potency [7] | Potency [8] | Potency [9] | Potency [10] | outcome [11] | Potency [12] | Potency [13] | outcome [14] | outcome [16] | Potency [17]

CC1=CCC(C(C)C)=CC1
inactive: outcome [2] | max response [18] -3.87% | outcome [3] | outcome [19] | outcome [4] | outcome [5] | Potency [6] | Potency [7] | Potency [8] | outcome [20] | Potency [9] | Potency [10] | outcome [11] | Potency [12] | Potency [13] | outcome [14] | Potency [15] | outcome [16] | Potency [17]

c1ccc2nccnc2c1
inactive: Potency [1] | outcome [2] | outcome [3] | outcome [19] | outcome [4] | Potency [6] | Potency [8] | outcome [20] | Potency [9] | Potency [10] | Potency [12] | Potency [13] | outcome [14] | Potency [15] | outcome [16] | Potency [17]

O=C1CC(c2ccc(Cl)cc2)CC(=O)N1
inactive: Potency [1] | outcome [2] | outcome [3] | outcome [19] | outcome [4] | Potency [6] | Potency [7] | Potency [8] | outcome [20] | Potency [9] | Potency [10] | outcome [11] | Potency [12] | Potency [13] | outcome [14] | outcome [16] | Potency [17]

CCCOC(=O)C(C)O (stereo not drawn)
inactive: Potency [1] | outcome [2] | outcome [19] | outcome [4] | outcome [5] | Potency [6] | Potency [8] | outcome [20] | Potency [9] | Potency [10] | Potency [12] | Potency [13] | outcome [14] | Potency [15] | outcome [16] | Potency [17]

CC(=C(CCOC(=O)C(C)C)SSC(CCOC(=O)C(C)C)=C(C)N(C=O)Cc1cnc(C)nc1N)N(C=O)Cc1cnc(C)nc1N
inactive: Potency [1] | outcome [2] | outcome [3] | outcome [4] | Potency [7] | Potency [8] | Potency [10] | outcome [11] | Potency [12] | Potency [13] | outcome [14] | Potency [17]

O=C1CCCC(=O)O1
inactive: Potency [1] | outcome [2] | outcome [3] | outcome [19] | outcome [4] | Potency [6] | Potency [8] | Potency [9] | Potency [10] | outcome [11] | Potency [12] | Potency [13] | outcome [14] | Potency [15] | outcome [16] | Potency [17]

Cc1ccccc1N=O
inactive: Potency [1] | outcome [2] | outcome [3] | outcome [19] | outcome [4] | Potency [6] | Potency [7] | Potency [8] | Potency [9] | Potency [10] | outcome [11] | Potency [12] | Potency [13] | outcome [14] | Potency [15] | outcome [16] | Potency [17]
